In PubChem BioAssay (Tox21):
Inconclusive results are not listed. Calls of active or inactive are those of the source. Unless noted, the call rests on the fitted dose curve; in most records, active means well fitted curve in the direction sought with a large enough effect in the repeat runs; inconclusive means weak or mixed curves; inactive means no such curve, though single readings can be large; an effect the other way counts as inactive or inconclusive.

How the values were obtained:
[1] = A CellTox Green Cytotoxicity Assay to monitor cytotoxicity in HepG2 cells - 32 hour (AID 1224883); further: nearly all actives have a fitted effect of over 50% in size
In short: (§1)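 Cytotoxicity was tracked as dead-cell DNA fluorescence in HepG2 cells treated with test compounds at 37 C; each time-point value comes from one kinetic series spanning 0, 8, 16, 24, 32 and 40 h.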

[2] = A CellTox Green Cytotoxicity Assay to monitor cytotoxicity in HEK293 cells - 8 hour (AID 1224884); further: nearly all actives have a fitted effect of over 35% in size
In short: (§2)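 Real-time, in one plate: 600 HEK293 cells/well with dead-cell DNA dye, pinned compound after 5 h, 37 C incubation over 40 h; viable cells give no appreciable fluorescence.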

[3] = qHTS RealTime-Glo MT Cell Viability Assay in HepG2 cells - 16 hour (AID 1224885); further: nearly all actives have a fitted effect of over 50% in size
In short: (§3)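 Real-time, nonlytic viability: 600 HepG2 cells/well mixed with NanoLuc enzyme plus prosubstrate; 5 h settle, compound (DMSO) added by pintool; luminescence monitored over 40 h at 37 C.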

[4] = A CellTox Green Cytotoxicity Assay to monitor cytotoxicity in HEK293 cells - 16 hour (AID 1224888); further: nearly all actives have a fitted effect of over 35% in size
In short: as §2

[5] = qHTS RealTime-Glo MT Cell Viability Assay in HepG2 cells - 0 hour (AID 1224889); further: nearly all actives have a fitted effect of over 50% in size
In short: as §3

[6] = A CellTox Green Cytotoxicity Assay to monitor cytotoxicity in HepG2 cells - 8 hour (AID 1224890); further: nearly all actives have a fitted effect of over 45% in size
In short: as §1

[7] = qHTS assay to identify small molecule antagonists of the androgen receptor (AR) signaling pathway using the MDA cell line in the presence of 0.5 nM R1881 - cell viability counter screen (AID 1259242); further: nearly all actives have a fitted effect of over 45% in size
In short: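 Cells seeded at 3,000/well and allowed 5 hr at 37C, 0% CO2 before compound transfer and R1881 (0.5 nM final) addition; 16 hr later, live-cell protease fluorescence indicated cytotoxicity.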

[8] = target: Androgen receptor (Homo sapiens) (UniProt P10275); assay: qHTS assay to identify small molecule antagonists of the androgen receptor (AR) signaling pathway using the MDA cell line in the presence of 0.5 nM R1881 (AID 1259243); further: nearly all actives have a fitted effect of over 50% in size
In short: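 Luminescence from an AR/GR-responsive MMTV-luciferase construct in MDA-kb2 breast carcinoma cells, read 30 min after ONE-Glo, following 16 hr co-treatment with compounds and 0.5 nM R1881.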

[9] = target: Estrogen receptor (Homo sapiens) (UniProt P03372); assay: qHTS assay to identify small molecule antagonists of the estrogen receptor alpha (ER-alpha) signaling pathway using the BG1 cell line in the presence of 0.1 nM 17-beta-estradiol (AID 1259244); further: nearly all actives have a fitted effect of over 50% in size
In short: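 Luciferase signal from VM7Luc4E2 ERE-reporter cells, co-dosed with test compound and 0.1 nM final 17beta-estradiol for 22 h, read with ONE-Glo.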

[10] = qHTS assay to identify small molecule HDAC inhibitors (AID 1259364);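 further: wild-type HCT-116 cells with endogenous class I/II HDAC activity; top concentration of the series differs between compounds; nearly all actives have a fitted effect of over 45% in size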
In short: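 HCT-116 wt cells, 1,500/well, overnight attach. Compounds (DMSO) 2 h, 37 °C. HDAC-Glo I/II, 30 min RT. Luminescence.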

[11] = qHTS assay to identify small molecule HDAC inhibitors - cell viability counter screen (AID 1259365)
In short: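 Following a 2hr exposure of overnight-plated wild-type HCT-116 cells to DMSO-delivered compounds, CellTiter-Glo was added and luminescence recorded after 30min at room temperature.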

[12] = qHTS assay to identify small molecule agonists of the sonic hedgehog signaling (Shh) pathway - cell viability counter screen (AID 1259366); further: nearly all actives have a fitted effect of over 50% in size; further: potency means the concentration at half of the fitted maximal effect
In short: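 After a 4hr attachment at 37C, NIH/3T3 cells bearing an integrated Gli1-driven luciferase reporter were dosed with compounds. Treatment lasted 24hr, with the final hour including CellTiter-Fluor for a fluorescence viability measurement.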

[13] = qHTS assay to identify small molecule antagonists of the sonic hedgehog signaling (Shh) pathway - cell viability counter screen (AID 1259367); further: nearly all actives have a fitted effect of over 55% in size
In short: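 Conditioned medium drove Shh signaling in 3T3 Gli1-Luc cells exposed to compounds at 37C and 5% CO2. Viability was determined from CellTiter-Fluor fluorescence, with reagent incubated 1 hr after 23 hr of treatment.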

[14] = qHTS assay to identify small molecule antagonists of the sonic hedgehog signaling (Shh) pathway (AID 1259369; calls by dose curve; further: nearly all actives have a fitted effect of over 45% in size)
In short: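 Read-out is luminescence from a firefly luciferase gene controlled by the Gli1 response element, in 3T3Gli1-Luc cells pre-incubated 4hr then exposed to compounds and conditioned medium for 24hr.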

[15] = qHTS RealTime-Glo MT Cell Viability Assay in HEK293 cells - 24 hour (AID 1224886)
In short: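 Cells + reagent dispensed (600 cells/well, HEK293) → 5 h at 37 C/5% CO2 → 23 nL compound in DMSO pinned → 40 h at 37 C → luminescence read at 0, 8, 16, 24, 32, 40 h.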

[16] = qHTS RealTime-Glo MT Cell Viability Assay in HEK293 cells - 8 hour (AID 1224887); further: nearly all actives have a fitted effect of over 50% in size; further: potency means the concentration at half of the fitted maximal effect; on activity change, negative = cytotoxicity: top concentration of the series differs between compounds
In short: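 Kinetic, non-lysing viability readout. Seed HEK293 (600/well) with reagent, incubate 5 h at 37 C/5% CO2, pin 23 nL compound in DMSO, incubate at 37 C, read luminescence at 0, 8, 16, 24, 32, 40 h.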

[17] = qHTS assay to identify small molecule antagonists of the estrogen receptor alpha (ER-alpha) signaling pathway using the BG1 cell line in the presence of 0.1 nM 17-beta-estradiol - cell viability counter screen (AID 1259241); further: nearly all actives have a fitted effect of over 40% in size; further: potency means the concentration at half of the fitted maximal effect
In short: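 Measures cytotoxicity alongside the ER-alpha antagonist readout: VM7Luc4E2 cells, charcoal-stripped serum, 0.1 nM 17beta-estradiol final, 22 hr compound incubation at 37C, CellTiter-Fluor fluorescence.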

[18] = target: Estrogen receptor beta (Homo sapiens) (UniProt Q92731); assay: qHTS assay to identify small molecule agonists of the estrogen receptor beta (ER-beta) signaling pathway (AID 1259377; active means well fitted activation curve with a large enough effect in the signal ratio in the repeat runs, not every such curve was filed as active; the % refers to the signal ratio)
In short: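 In HEK293T cells bearing a UAS-beta-lactamase reporter under ER-beta control, DMSO-delivered compounds were incubated for 16 hr at 37C. Activity was detected as fluorescence 2 hours after LiveBLAzer B/G FRET substrate addition.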

[19] = qHTS assay to identify small molecule agonists of the sonic hedgehog signaling (Shh) pathway (AID 1259368; calls by dose curve;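 further: NIH/3T3-derived 3T3Gli1-Luc cells carrying a stable Gli1-driven firefly luciferase reporter; series mostly up to about 92 µM; nearly all actives have a fitted effect of over 15% in size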)
In short: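 Following a 24 hr incubation with DMSO-dissolved compounds at 37 C, 5% CO2, Gli1-Luc NIH/3T3-derived cells received luciferase reagent for 30 min at room temperature prior to luminescence measurement.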

[20] = qHTS assay to identify small molecule phospholipidosis (PLD) inducers (AID 1259344; active means well fitted curve in the direction sought with a large enough effect; an effect the other way counts as inactive or inconclusive)
In short: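 After 4 h attachment on collagen I, HepG2 cells were dosed with compound alongside LipidTOX Red, kept 24 h at 37 C, fixed, and imaged for lamellar phospholipid pits.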
On the % scale 0 is the no-effect control and ±100 the full control effect.

Chain of Estrogen receptor (Homo sapiens) (P03372 whole entry, looked up): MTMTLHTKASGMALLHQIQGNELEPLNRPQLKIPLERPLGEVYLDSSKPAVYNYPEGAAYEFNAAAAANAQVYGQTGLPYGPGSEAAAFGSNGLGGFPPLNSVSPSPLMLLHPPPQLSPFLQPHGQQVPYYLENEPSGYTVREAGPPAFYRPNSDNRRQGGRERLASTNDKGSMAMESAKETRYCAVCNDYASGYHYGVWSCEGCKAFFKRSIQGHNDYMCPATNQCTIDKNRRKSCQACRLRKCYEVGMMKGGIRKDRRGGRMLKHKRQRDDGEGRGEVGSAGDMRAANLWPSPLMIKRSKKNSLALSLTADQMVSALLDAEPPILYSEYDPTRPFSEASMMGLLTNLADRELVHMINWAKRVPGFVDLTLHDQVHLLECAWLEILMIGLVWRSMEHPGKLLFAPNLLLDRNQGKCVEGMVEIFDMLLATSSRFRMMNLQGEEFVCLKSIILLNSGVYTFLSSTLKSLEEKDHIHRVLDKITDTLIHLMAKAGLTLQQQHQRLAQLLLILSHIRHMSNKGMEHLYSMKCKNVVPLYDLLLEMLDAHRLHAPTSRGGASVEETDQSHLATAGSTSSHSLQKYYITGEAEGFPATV
Chain of Estrogen receptor beta (Homo sapiens) (Q92731 whole entry, looked up): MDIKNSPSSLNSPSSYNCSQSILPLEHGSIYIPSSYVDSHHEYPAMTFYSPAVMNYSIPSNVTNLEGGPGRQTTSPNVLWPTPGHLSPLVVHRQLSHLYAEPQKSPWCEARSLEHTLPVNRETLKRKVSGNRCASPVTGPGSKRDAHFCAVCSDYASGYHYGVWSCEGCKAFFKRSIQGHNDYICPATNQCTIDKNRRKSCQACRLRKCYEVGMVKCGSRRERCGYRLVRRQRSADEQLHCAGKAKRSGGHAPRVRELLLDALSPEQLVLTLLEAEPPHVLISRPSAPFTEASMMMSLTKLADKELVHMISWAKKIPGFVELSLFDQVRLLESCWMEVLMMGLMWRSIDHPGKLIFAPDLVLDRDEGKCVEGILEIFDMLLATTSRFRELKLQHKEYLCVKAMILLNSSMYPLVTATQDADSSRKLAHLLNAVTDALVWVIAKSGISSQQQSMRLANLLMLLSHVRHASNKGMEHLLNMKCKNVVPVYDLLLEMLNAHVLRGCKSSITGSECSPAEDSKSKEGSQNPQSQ
Chain of Androgen receptor (Homo sapiens) (P10275 whole entry, looked up): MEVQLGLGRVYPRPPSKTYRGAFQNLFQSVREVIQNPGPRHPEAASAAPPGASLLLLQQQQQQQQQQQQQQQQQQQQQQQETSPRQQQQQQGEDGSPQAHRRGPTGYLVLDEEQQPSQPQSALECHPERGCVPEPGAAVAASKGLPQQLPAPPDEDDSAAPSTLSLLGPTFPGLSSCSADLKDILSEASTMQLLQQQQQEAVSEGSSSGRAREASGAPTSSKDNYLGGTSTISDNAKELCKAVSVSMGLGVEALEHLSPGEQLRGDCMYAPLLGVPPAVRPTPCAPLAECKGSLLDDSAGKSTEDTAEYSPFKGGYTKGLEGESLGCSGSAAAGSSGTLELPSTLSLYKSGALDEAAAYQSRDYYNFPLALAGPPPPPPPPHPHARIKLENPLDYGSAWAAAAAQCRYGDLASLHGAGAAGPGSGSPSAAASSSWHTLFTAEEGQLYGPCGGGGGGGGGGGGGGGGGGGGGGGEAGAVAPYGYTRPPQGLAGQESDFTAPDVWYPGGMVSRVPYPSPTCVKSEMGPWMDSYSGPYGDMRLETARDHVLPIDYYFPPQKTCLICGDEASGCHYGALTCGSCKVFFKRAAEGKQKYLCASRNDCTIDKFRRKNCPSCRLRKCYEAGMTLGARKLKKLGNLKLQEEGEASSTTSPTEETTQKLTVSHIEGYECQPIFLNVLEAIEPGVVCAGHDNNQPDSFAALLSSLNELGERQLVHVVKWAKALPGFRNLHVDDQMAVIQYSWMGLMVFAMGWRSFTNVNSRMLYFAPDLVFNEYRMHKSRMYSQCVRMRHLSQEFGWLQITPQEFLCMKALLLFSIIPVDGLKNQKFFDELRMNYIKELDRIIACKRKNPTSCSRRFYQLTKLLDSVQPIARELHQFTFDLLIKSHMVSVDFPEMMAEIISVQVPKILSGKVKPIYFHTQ

COc1ccc2nc(SCc3ncc(C)c(OC)c3C)[nH]c2c1
inactive: Potency [1] | Potency [2] | outcome [3] | outcome [4] | Potency [5] | outcome [6] | outcome [7] | Potency [8] | Potency [9] | Potency [10] | outcome [11] | Potency [12] | Potency [13] | Potency [14]

C=C1CC/C=C(\C)CC[C@@H]2[C@@H]1CC2(C)C
inactive: Potency [1] | outcome [3] | Potency [15] | Potency [16] | outcome [4] | Potency [5] | outcome [6] | Potency [17] | outcome [7] | Potency [9] | Potency [10] | outcome [11] | Potency [12] | Potency [13] | Potency [14] | Potency [18]

CCOC(=O)/C=C/c1ccccc1
inactive: Potency [1] | Potency [2] | outcome [3] | Potency [15] | outcome [4] | Potency [5] | outcome [6] | Potency [17] | Potency [9] | Potency [10] | outcome [11] | Potency [12] | outcome [19] | Potency [14]

CN1C(C)(C)CCCC1(C)C
inactive: Potency [1] | outcome [3] | Potency [15] | Potency [16] | outcome [4] | Potency [5] | outcome [6] | Potency [17] | outcome [7] | Potency [9] | Potency [10] | outcome [11] | Potency [12] | Potency [13] | outcome [19] | Potency [14]

C[C@H](CCC(=O)O)[C@H]1CC[C@H]2[C@@H]3C(=O)C[C@@H]4CC(=O)CC[C@]4(C)[C@H]3CC(=O)[C@]12C
inactive: Potency [1] | Potency [2] | outcome [3] | Potency [15] | outcome [4] | Potency [5] | outcome [6] | outcome [7] | Potency [9] | outcome [20] | Potency [10] | outcome [11] | Potency [12] | outcome [19] | Potency [14] | Potency [18]

CCN1CCc2nc(N)oc2CC1
inactive: Potency [1] | Potency [2] | outcome [3] | Potency [15] | outcome [4] | Potency [5] | outcome [6] | Potency [17] | Potency [9] | Potency [10] | outcome [11] | Potency [12] | Potency [13] | outcome [19] | Potency [14] | Potency [18]

CCC(C)NC(N)=O (centres undefined)
inactive: Potency [1] | Potency [2] | outcome [3] | Potency [15] | outcome [4] | Potency [5] | outcome [6] | outcome [7] | Potency [8] | Potency [9] | Potency [10] | outcome [11] | Potency [12] | Potency [13] | outcome [19] | Potency [14] | Potency [18]

CCCC/C=C\CCCCCCCCCC=O
inactive: Potency [1] | Potency [2] | outcome [3] | Potency [15] | outcome [4] | Potency [5] | outcome [6] | Potency [17] | outcome [7] | Potency [10] | outcome [11] | Potency [12] | Potency [13] | Potency [14] | Potency [18]

CC(N)C(=O)OC(C)(C)Cc1ccc(Cl)cc1 (centres undefined)
inactive: Potency [1] | Potency [2] | outcome [3] | Potency [15] | Potency [5] | outcome [6] | Potency [17] | outcome [7] | Potency [10] | outcome [11] | Potency [12] | Potency [13] | outcome [19] | Potency [14] | Potency [18]

O=C(NCCc1c[nH]c2ccccc12)c1cccnc1
inactive: Potency [1] | outcome [3] | Potency [15] | Potency [16] | outcome [4] | Potency [5] | outcome [6] | Potency [17] | outcome [7] | Potency [8] | Potency [9] | outcome [11] | Potency [12] | Potency [13] | outcome [19] | Potency [18]

Cc1nc2n(c(=O)c1CCN1CCC(c3noc4cc(F)ccc34)CC1)CCC[C@H]2O
active: Potency [16] 3.69 µM
inactive: cytotoxicity increase [1] 2.66% [at 15.8 µM] | cytotoxicity increase [2] 2.15% [at 15.8 µM] | activity change, negative = cytotoxic [3] -0.162% [at 15.8 µM] | activity change [4] 1.32% [at 15.8 µM] | activity change, negative = cytotoxicity [5] 2.14% [at 15.8 µM] | cytotoxicity increase [6] -0.979% [at 15.8 µM] | activity change, negative = cytotoxicity [17] 1.89% [at 19 µM] | viability change, negative = cytotoxic [7] 9.15% [at 19 µM] | activity change, negative = inhibition [9] 1.12% [at 19 µM] | activity change, negative = inhibition [10] -1.31% [at 19 µM] | activity change, negative = cytotoxicity [11] -0.155% [at 19 µM] | viability change, negative = cytotoxic [12] -0.31% [at 19 µM] | viability change, negative = cytotoxic [13] -0.26% [at 19 µM] | activity change [19] -0.0213% [at 18.9 µM] | activity change, negative = inhibition [14] -4.73% [at 19 µM] | activation [18] 1.63% [at 19 µM]

Nc1ccc([N+](=O)[O-])c(N)c1
active: Potency [17] 53.1 µM | Potency [12] 29.9 µM
inactive: Potency [1] | Potency [2] | outcome [3] | Potency [15] | outcome [4] | Potency [5] | outcome [6] | Potency [9] | Potency [10] | outcome [11] | outcome [19] | Potency [14]

CCCCCCOc1ccccc1C(N)=O
inactive: Potency [1] | Potency [2] | outcome [3] | outcome [4] | Potency [5] | outcome [6] | Potency [17] | outcome [20] | outcome [11] | Potency [12] | Potency [13] | outcome [19] | Potency [18]
